In the supplement of paper PMC6555819 one finds PBM binding z-score data, which are given here for 40 sequences.

The test system of this experiment is VDR:RXRa (NR concentration 270 nM, RXRa partner concentration 90 nM). Description: PBM binding z-score (relative to random genomic background probes); higher = stronger binding; sequences stand for … in GC…GCGATTGACAGCGTAGAATGAAGG
On the procedure: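 Protein-binding microarray (Agilent 4x180K custom design, double-stranded 60-nt probes: 5' GC cap, 34-nt variable region, 24-nt constant primer region; full probe sequence given). Purified or IVT nuclear receptor:RXRα heterodimers (3:1 NR:RXRα, mostly 270:90 nM) or homodimers were incubated for 1 h in PBS with 2% milk and no ligand, then detected with Alexa488 antibodies. Fluorescence from o1-orientation probes (~5 replicates averaged) was converted to z-scores against 500 random hg19 background probes. Variable regions are seed direct-repeat (DR0–DR5) sites, all their single-nucleotide variants and half-site ablations.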
Take CGTCCAAGGTCATAGGAGGTAAGTGAAGACAGAT: the PBM binding z-score is 4.61.

With CGTCAAAGTTCAACTAAGGTAACGTCAAGCACGC, the PBM binding z-score turned out to be 4.83.

Turning to TCTATTAGTTGATTTGGGCAACCGAAACAGCGGA, the PBM binding z-score came to 0.688.

As for CCGACTGGGGCAAGGTTACCATAACGCACAGCCA, the PBM binding z-score was determined as 0.0411.

In turn, TCTGCTAGGTCAACGATGGTCGGCTAATCTGCTA had a PBM binding z-score of 1.42.

Sequence CCAACTAGGTCATCCAGGACAGTGAATACATTGA showed a PBM binding z-score of 4.58.

CATGCTAGGTCAATGGTCAGCTAAAGCAGCTCGC returned a PBM binding z-score of 1.06.

AGAATGAGGTTACCAAAGATGAGGGAAACGCTTG displayed a PBM binding z-score of 1.03.

TAGCCTAGGGCATGGGCCAGTATACCACGCGAAC registered a PBM binding z-score of -0.452.

On to CGAACTAGGTAAGAACAGGACAGTGAAGGATGAT, for which the PBM binding z-score was -0.253.

As to TCAGACAGGTGACGGTAACTCAGGTACGCAGTCG, the PBM binding z-score is 0.324.

Regarding ACTTGCAGGCCAAGGGTCACTCAAGATTAGTCCG, the PBM binding z-score was 3.05.

TCTATTAGTTGATTAGGGCAACCGGAACAGCGGA yielded a PBM binding z-score of 0.629.

The sequence GATACAGGGTCAAGGCCAGAGCACGCGTATTGAT gave a PBM binding z-score of 4.21.

In turn, TGTCAAAGTTCAAGGGTAACGTAAGTATCCACAC gave a PBM binding z-score of 4.26.

In turn, TCTATTAGTTGAAGCGCAACCGACGAGTCCGTTT yielded a PBM binding z-score of 0.736.

In turn, GCTATTAGTTGAAAGGGCCACCGAATGATTCTCG came in with a PBM binding z-score of -0.0971.

Turning to CAAACTAGGTCACGAAAGCTCAAAGTCGAATGAC, the PBM binding z-score came to 2.37.

With TCTCGGAGGACACGAAAGGACAGAGCTCGACATC, the PBM binding z-score was -0.146.

With CGTCAAAGTTCAATTAAGGTAACGTAAAGCACGC, the PBM binding z-score was determined as 3.98.

Sequence GGAACGAGGGCAAGTTGAGAGCAGAGTTTGATGG registered a PBM binding z-score of 0.881.

As for AGACTGAGGTTATACGTAGATCAGGGAAGAAAGT, the PBM binding z-score worked out at 1.42.

For CTACCAAGGTGAACAAGGTCGTTGATTACTATTC, the PBM binding z-score came out at 5.95.

Turning to ATATCTAGGTTATCGGGTCATTCAGTTTGCGCAT, the PBM binding z-score is 5.12.

With TTACCAAGGTGAAGGTCTTTGATCCCTCTGTAGA, the PBM binding z-score was -0.00925.

TCTTGTAGATCAGCAGGTTAAGAAAGCTGGCCAA yielded a PBM binding z-score of 0.357.

Consider TCTTGTACATCAAAGGTTAAGAAAGCCGAAGCCT, for which the PBM binding z-score worked out at 1.55.

Take CCGACTGGGGCAAAGCTTACCATACTCAGTACGA: the PBM binding z-score was -0.585.

In turn, ACTAGCAGGCCAAGGGTCACTCACGATTAGTCCG had a PBM binding z-score of 2.69.

CGTCCAAGGTTAGAGAGGTCAGTGAATGCCGAGT gave a PBM binding z-score of 5.7.

The sequence TGAATGAGGTCATAAGATCAGGGAACGTTGCAAA displayed a PBM binding z-score of 4.71.

As to CATACAGGGCCAGCTAGGCCAGAGTAGGGACGGC, the PBM binding z-score is -0.78.

In turn, TAACCAAGGTGAAGGTCGTTGATCCCTCTGTAGA showed a PBM binding z-score of 1.31.

Turning to AGTCAAAGTTCACTAGGTAACGTAAGATTCAGCT, the PBM binding z-score came to 3.83.

For the sequence ACTAGCAGGCCAAGGGTCGCTCAAGATTAGTCCG, the PBM binding z-score was determined as 0.00609.

The sequence CGTGCAAGGTCAGCAGGTCAGTGAAAGCGACGTG returned a PBM binding z-score of 4.25.

The sequence TAGCCTAGGCCATTCAGGGGCCAGTATAGAAAGC had a PBM binding z-score of -0.423.

CCAACTAGGTCACGAAAGGTCAAAGTCGAATGAC registered a PBM binding z-score of 6.81.

As to CCTTCCGGGTCACTCCAGGTTATAGCATCGGAGT, the PBM binding z-score was found to be 4.21.

For CAGCCTAGGTCAGGGCCTGTATAGGAGGAACGTT, the PBM binding z-score is -0.0829.
